From PubChem BioAssay (NCI)
“And” between values parts separate entries of the source, which are not always exact repeats. Equal values may be shown once. About 79,000 compounds went through this panel and 15% of them were active in at least one assay; those are over-represented in the sample as a whole. Unmarked numbers belong to inactive results. The source made the active and inactive calls. No stated cut-off is given here; in the data, active means growth inhibition above about 70%; inactive means the rest.

Assays:
[1] = NCI Yeast Anticancer Drug Screen. Data for the rad50 strain (AID 155);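 further: 0% = growth of vehicle-only cultures of the same strain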; conditions: S. cerevisiae rad50 strain growth inhibition; at 50.0 µM; stronger effect = higher value
In short: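 A DNA repair-deficient yeast mutant serves as the test organism; compound-induced growth inhibition is calculated against vehicle-treated cells.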

[2] = NCI Yeast Anticancer Drug Screen. Data for the mec2-1 strain (AID 157); conditions: S. cerevisiae mec2-1 strain, at 50.0 µM, stronger effect = higher value
In short: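 Yeast mec2-1 mutant treated with compound. Readout: growth inhibition vs vehicle controls.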

[3] = NCI Yeast Anticancer Drug Screen. Data for the sgs1 mgt1 strain (AID 161);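 further: 0% = growth of cultures given vehicle only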; conditions: S. cerevisiae sgs1 mgt1 strain, at 50.0 µM, stronger effect = higher value
In short: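 Mutant yeast exposed to compound; growth scored against vehicle-only wells.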

[4] = NCI Yeast Anticancer Drug Screen. Data for the cln2 rad14 strain (AID 165);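 further: 0% = growth equal to vehicle treated cultures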; conditions: S. cerevisiae cln2 rad14 strain, at 50.0 µM, stronger effect = higher value
In short: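 cln2 rad14 yeast strain; compound exposure; growth inhibition read vs vehicle controls.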

[5] = NCI Yeast Anticancer Drug Screen. Data for the bub3 strain (AID 167); conditions: S. cerevisiae bub3 mutant strain, at 50.0 µM, stronger effect = higher value
In short: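 Inhibition values come from growth of compound-treated mutant yeast normalised to vehicle-treated controls.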

[6] = NCI Yeast Anticancer Drug Screen. Data for the mlh1 rad18 strain (AID 175); conditions: S. cerevisiae mlh1 rad18 strain growth inhibition; at 50.0 µM; stronger effect = higher value
In short: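 Yeast w/ defined DNA-repair lesions; compound exposure; growth vs vehicle controls → % inhibition.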

| SMILES | growth inhibition [1] | growth inhibition [2] | growth inhibition [3] | growth inhibition [4] | growth inhibition [5] | growth inhibition [6] |
| --- | --- | --- | --- | --- | --- | --- |
| CC1(C)N=C(N)N=C(N)N1c1ccc(Cl)c(CCCCc2ccc(S(=O)(=O)F)cc2)c1 | 99.8% (active) | 99.8% (active) | 99.2% (active) | 99.4% (active) | 99.6% (active) | 99.8% (active) |
| O=c1[nH]c2ccc([As](=O)(O)O)cc2[nH]1 | -8.7% | -1.1% | -0.95% | -5.2% | 13.7% | 8.55% |
| Cc1ccc(CCl)c(C)c1 | -21.1% | 8.4% | -6.95% | -39% | 5.45% | -19% |
| O=C(O)c1ccccc1O.[Cu] | -31.2% | -32.5% | -36.8% | -3.85% | -19.1% | -8.65% |
| CC1(C)[C@@H]2CC[C@@]1(C)CN(CCC[N+](C)(C)C)C2 | 15.4% | -11.8% | -30.6% | -5.55% | -19.4% | -2.35% |
| CCCCc1ccc(N=C(N)N)cc1 | 25.6% | 9.35% | 19.4% | 8.3% | 12.2% | -1.95% |
| CN(C)c1ccc(N=Nc2cccc(C(=O)[O-])c2)cc1.CN(C)c1ccc(N=Nc2cccc(C(=O)[O-])c2)cc1.NC1CCCCC1N.[Pt+4] | -13.4% | -4.05% | -18.4% | 1.2% | -28.1% | 36.5% |
| [CH3][Sn]([CH3])([n]1cnc2ccccc21)[n]1cnc2ccccc21 | 0.85% | 9.9% | 12.2% | -4.85% | 0.1% | -3.45% |
| Nc1n[nH][nH]c1=O | -29.5% | -26.1% | -13.9% | -20.4% | -0.7% | -12.1% |
| Cc1cc(C)n(SC(Cl)(Cl)Cl)n1 | -12.3% | 28.3% | -15.3% | -4.6% | 7.45% | -13.7% |
| CC1=CC(C(=O)O)P(C)(=O)C1 (stereo not drawn) | -0.9% | -18.2% | -12.3% | -11.6% | 0.4% | -10.3% |
| O=NN1CCOC1=NC1CCCCC1 | -3.65% | -12.2% | -11.2% | -63% | -22.7% | -9% |
| CNC(=S)P(c1ccccc1)c1ccccc1 | 9.4% | 15.2% | 7.1% | 22.4% | 13.4% | 10.4% |
| Cc1ccc(N)c(N)c1 | 18.6% and 6.85% | -5% and -3.75% | 9.3% and -3.35% | 9.8% and 32.2% | 7.75% and -7.95% | 19% and 7.5% |
| CCOC(CP(=O)(OCC)OCC)OCC | -13.2% and 8.45% | -26.2% and -14.3% | -16.2% and 4.65% | 16.2% and 15.7% | 3.65% and 6.5% | -25.4% and 14.4% |
| CC1(C)N=C(N)N=C(N)N1c1ccc(CCc2ccc(S(=O)(=O)F)c(Cl)c2)c(Cl)c1 | 99.2% (active) | 99.7% (active) | 99.8% (active) | 98.7% (active) | 99.2% (active) | 99.7% (active) |
| CC1(C)C2=CC[C@H]3[C@@H]4CC[C@H](O)[C@@]4(C)CC[C@@H]3[C@@]2(C)CC[C@@H]1O | -2.6% | -16.4% | -4.75% | -19.4% | 5.35% | -3.15% |
| N#CC1CCCCC1 | 0.4% | -5.4% | -0.35% | -3.9% | 4.65% | 1.65% |
